Our source for the growth values is PubChem BioAssay (NCI).

Holding throughout (test): NCI-60 one-dose screen, 48 h (100 = growth as untreated, 0 = no growth, -100 = all killed)
What all share (settings): 10 µM unless noted

For test [1], the system named is HCT-15 colon.
Test [2] has as its system HT29 colon.
Test [3] has as its system SNB-75 CNS.
Test [4] has as its system SNB-19 CNS.
In test [5] the test system is U251 CNS.
The test system of test [6] is PC-3 prostate.
For test [7], the system named is SK-MEL-5 melanoma.
The subject of test [8] is UACC-62 melanoma.
Test [9] deals with LOX IMVI melanoma.
Test [10] has as its system SK-MEL-28 melanoma.
For test [11], the system named is SK-MEL-2 melanoma.
Test [12] relates to EKVX NSCLC.
In test [13] the test system is SN12C renal.
For test [14], the system named is UO-31 renal.
In test [15] the test system is TK-10 renal.
Test [16] concerns ACHN renal.
Test [17] concerns CAKI-1 renal.
Test [18] relates to A498 renal.
Test [19] has as its system MOLT-4 leukemia.
Test [20] relates to CCRF-CEM leukemia.

This is part of a sample that, as a whole, favours compounds with a hit. Of some 83,000 tested, about 20% had one in any assay.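 Growth was measured after 48 h exposure to one concentration of compound in 96-well plates. Values under 10 count as active.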 Values without a mark were called inactive. Calls of active or inactive are those of the source.

Turning to `CC1=Cc2ccccc2OC12C=Cc1ccccc1O2` (configuration not stated), the growth in test [1] is 96.8%; in test [2], 98.2%; in [3], 81.4%; in [4], 91.1%; in test [5], 102%; in [6], 84.9%. Besides, the growth in test [7] was 92.4%; in [8], 83%; in test [9] it was 90.6%; in [10] it was 114%; in [11], 115%; in test [12] it was 82.2%. The growth was 102% in [13]; 69% in test [14]; 180% in test [15]; 88.4% in test [16]; 78.5% in test [17]; 117% in [18]. Also, the growth in test [19] is 99.9%.
`COC(=O)N1CCN(CCNCc2ccc(NC(=O)c3ccc(C)c(C#Cc4cnc5cccnn45)c3)cc2C(F)(F)F)CC1`: the growth is 6.88% (active) in [1]; 17.3% in test [2]; 17.4% in test [3]; 59.6% in test [4]; 36.2% in [5]; 25.5% in test [6]. Besides, the growth in test [7] was -75.2% (active); in test [8] it was 39.3%; in test [9], -79.5% (active); in test [10] it was 12%; in test [11], 4.46% (active); in test [12], 48.9%. Moreover, the growth in test [13] was 39.8%; in test [14], 26.8%; in [15], 68.9%; in [16], 29.6%; in test [17], 20.2%; in test [18] it was 47.8%. For the same compound, in test [19], the growth was 8.21% (active).
Consider `O=C(CCCCCCNC(=O)C(O)(O)C(F)(F)F)Nc1nc2ccccc2s1`, for which the growth in test [1] was 6.75% (active); in test [2], 6.91% (active); in test [3] it was 38.9%; in test [4], 17%; in test [5] it was -35.4% (active); in [6], 34.6%. In addition, the growth in test [7] is -72.5% (active); in [8], -62.7% (active); in test [9], -81.3% (active); in [10], -4.84% (active); in [11] it was -7.95% (active); in [12], 27.5%. In addition, the growth is 10.8% in test [13]; -9.93% (active) in test [14]; -3.74% (active) in [15]; -22.7% (active) in test [16]; -17.8% (active) in test [17]; -21.7% (active) in test [18]. In addition, in test [19], the growth is 15.6%.
As to `O=C1[C@H]2Cc3c([nH]c4ccccc34)[C@H](c3ccc(Cl)cc3)N2C(=O)CN1C1CCN(CC2CCCCC2)CC1`, the growth is 28.6% in test [1]; -21.9% (active) in test [2]; 41.4% in test [3]; 76% in test [4]; 49.2% in test [5]; 52.9% in test [6]. Besides, the growth in test [7] was 37.8%; in test [8], 93.4%; in [9], -79.5% (active); in test [10], 83.2%; in [11], 98.2%; in test [12], 81.5%. Moreover, the growth in [13] was 69.7%; in test [14], 39.1%; in test [15], 112%; in test [16] it was 74.8%; in test [17], 37.9%; in test [18], 80.4%. The growth in test [19] is 35.1%.
In the case of `Cc1cc(C)cc(NC2=C(Cl)C(=O)c3nc(C)ccc3C2=O)c1`, the growth in test [1] was 9.74% (active); in [2], 107%; in [3], 96.4%; in test [4], 75.9%; in [5] it was 89.8%; in test [6] it was 59.4%. Also, the growth in test [7] is 69%; in test [8], 92.7%; in test [9], -3.79% (active); in [10], 81.8%; in [11], 85.5%; in test [12], 55.1%. Moreover, the growth is 8.28% (active) in test [13]; 0.909% (active) in [14]; 128% in [15]; 2.41% (active) in test [16]; 89.6% in [17]; 7.91% (active) in [20]. Further, in test [19], the growth is 24.6%.
Take `O=C(O)CC1CCN(c2ccc3nnc(Cl)n3n2)CC1`: the growth in [1] was 98.8%; in [2] it was 101%; in [3], 84.7%; in test [4], 100%; in test [5], 110%; in [6], 104%. The growth in test [7] is 101%; in test [8] it was 95.5%; in test [9], 95.6%; in test [10] it was 102%; in test [11] it was 106%; in [12], 99.1%. Further, the growth was 98.4% in test [13]; 81.5% in [14]; 102% in [15]; 98.6% in test [16]; 95.8% in [17]; 90.2% in [18]. Further, the growth in test [19] is 109%.
On to `CC[C@H](CC[C@@H](C)[C@H]1CC[C@H]2[C@@H]3CC(=O)C4=CC(=O)/C(=C/c5ccc([N+](=O)[O-])cc5)C[C@]4(C)[C@H]3CC[C@]12C)C(C)C`, for which the growth was 96.9% in test [1]; 104% in [2]; 96.1% in [3]; 102% in [4]; 100% in test [5]; 94.8% in test [6]. For the same compound, the growth in [7] was 96.7%; in [8], 90.2%; in test [9] it was 107%; in test [10], 104%; in test [11] it was 114%; in [12] it was 109%. Further, the growth was 98.4% in test [13]; 79.6% in test [14]; 104% in test [15]; 93.9% in [16]; 90.8% in test [17]; 108% in [18]. Besides, the growth in test [19] was 84.3%.
Take `O=C(CSc1nnc(-c2ccc(Cl)cc2)n1-c1ccccc1)Nc1cccc(F)c1`: the growth in test [1] is 67.8%; in test [2], 48.1%; in test [3], -14.1% (active); in test [4] it was 48.3%; in [5] it was 14.1%; in test [6], 62.1%. Moreover, the growth in test [7] is 87.9%; in test [8], 93.5%; in test [9] it was 0.1% (active); in test [10] it was 78%; in test [11] it was 88.4%; in [12] it was 42.2%. The growth in [13] was 13.7%; in [14], -15.2% (active); in test [15], -14.7% (active); in test [16] it was -31.8% (active); in [17], 14.1%; in [20] it was 91.3%. Further, the growth in test [19] was 85.8%.
